This passage reports Potency results from PubChem BioAssay AID651820 (National Center for Advancing Translational Sciences (NCATS), 2012).

The campaign covered roughly 340,000 compounds. About 12,000 (3.5%) were called active. Entries that show only a call come without a potency. Another 18% or so got no clear call; they are omitted. The call rests on the fitted dose curve; in most records, active means well fitted inhibition curve with a large enough effect; inconclusive means small, poorly fitted or top-dose-only effect, or another doubt; inactive means no such curve, though single readings can be large or run the other way. For the sample, actives were picked, then their nearest neighbours and some compounds at random.
Potency means the concentration at half of the fitted maximal effect.

The assay is described as follows: qHTS Assay for Inhibitors of Hepatitis C Virus (HCV). Particulars: Huh7.5.1 HCVcc-Cre infection, luciferase reporter, 44 h; series mostly up to 41.8 µM. The method in brief: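 Seed cells (1,000/well) for 4 h; treat with compound and infect with HCVcc-Cre, moi about 0.5. Incubate 44 h, then detect luciferase activity.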
In the case of `COCCN(Cc1ccccc1)C(=O)Cc1ccc(S(=O)(=O)N2CCOCC2)s1`, the Potency result is “inactive”.
Then `CC1(C)CC2CC(C)(CN2c2ncnc3ccc(Br)cc23)C1` (configuration not stated), with 10 µM (active).
As to `COc1ccccc1C(=O)N1CC2(C)CC1CC(C)(C)C2` (configuration not stated), the Potency result was “inactive”.
The same measure for `COc1ccc(C(=O)N2CC3(C)CC2CC(C)(C)C3)cc1OC` (configuration not stated): “inactive”.
In the case of `CC(Oc1cccc(Cl)c1)C(=O)Nc1ccc(S(=O)(=O)Nc2ncccn2)cc1` (configuration not stated), the Potency entry was “inactive”.
As for `COc1ccccc1CNC(=O)COn1nnc2ccc(S(=O)(=O)N3CCOCC3)cc21`, the Potency entry was “inactive”.
Take `Cc1cccc(NS(=O)(=O)c2ccc(C)c(C(=O)NCc3cccnc3)c2)c1`: the Potency entry is “inactive”.
Then `COC(=O)C1=C(c2ccccc2OCc2ccccc2)C[C@@H]2CC[C@H]1N2C(=O)NCc1ccc(OC)cc1`, with 11.2 µM (active); and `COC(=O)C1=C(c2ccc(F)cc2OCc2ccccc2)C[C@@H]2CC[C@H]1N2C(=O)NCc1ccc2[nH]ccc2c1`, with “inactive”.
The same measure for `COC(=O)C1=C(c2cccc(OCc3ccccc3)c2)C[C@@H]2CC[C@H]1N2C(=O)NNCc1ccccc1`: “inactive”.
For the molecule `O=C(COC(=O)c1cccnc1Cl)Nc1ccc(S(=O)(=O)N2CCOCC2)cc1`, the Potency entry was “inactive”.
In the case of `O=C(O)c1ccccc1/C=N/Nc1ccc(S(=O)(=O)Nc2ccc(Cl)cc2)cc1[N+](=O)[O-]`, the Potency entry is “inactive”.
As for `N#Cc1ccccc1S(=O)(=O)N1CCN(C(=O)c2cc(-c3ccccc3)nn2-c2ccccc2)CC1`, the Potency was 11.2 µM (active).
As for `N#Cc1ccccc1S(=O)(=O)N1CCN(Cc2c(O)ccc3ccccc23)CC1`, the Potency result was “inactive”.
Regarding `O=C(c1cn(-c2ccccc2)nc1-c1cccnc1)N1CCN(S(=O)(=O)c2ccccc2F)CC1`, the Potency result is “inactive”.
As for `CCCCCNC(=O)Cc1ccc(OC)cc1`, the Potency entry is “inactive”.
As for `CCCCCCCCCCCCn1ccc(=N)cc1`, the Potency is 0.501 µM (active).
Then `CCCCCN1CC(O)=C(c2ccccc2)C1=N`, with “inactive”; and `COCCCNC(=O)CC1C[C@H](C(=O)N2CCCCC2)[C@@]2(CCc3ccccc3)c3[nH]c4ccccc4c3CCN2C1=O` (some centres not stated), with “inactive”.
Consider `O=C(Nc1cccc(Br)c1)C1CC(=O)N(C2CCCC2)C1` (configuration not stated), for which the Potency entry is “inactive”.
In the case of `O=C(Nc1ncccc1O)c1ccc(C(=O)c2ccccc2)cc1`, the Potency result was “inactive”.
With `COc1ccccc1/C=N\Nc1cc(C)nc(-n2nc(C)cc2C)n1`, the Potency was 3.16 µM (active).
As for `COc1ccccc1/C=N/Nc1nc(C)c(C(C)=O)s1`, the Potency entry was “inactive”.
As for `COc1cccc(/C=N/Nc2cc(C)nc(-c3ccccc3O)n2)c1O`, the Potency is 12.6 µM (active).
Consider `Cc1nc(Cl)cc(N/N=C/c2ccccc2)n1`, for which the Potency entry is “inactive”.
As to `COc1cccc(/C=N\NC(=O)C2=NNC(=O)C2C)c1O` (configuration not stated), the Potency result was “inactive”.
As to `COc1cccc(/C=N/Nc2ccc(S(=O)(=O)Nc3ccccc3C(=O)O)cc2[N+](=O)[O-])c1O`, the Potency entry was “inactive”.
